Source: PubChem
IL1B secr inh: inflammasome signaling inhibition, IL-1 beta readout. THP-1 LPS/ATP IL-1B secretion, AlphaLISA, 16 h; hits give low values. activity change, % at 57.5 µM. 4.7% of 360,000 active. AID 743279; in the data active = activity change below about -50%; inconclusive = mostly about -30% to -49%
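THP-1 cells pretreated 1 hr with compounds (up to 57.5 uM final), then stimulated with LPS (250 ng/mL final) plus ATP (1.25 mM final); secreted IL-1B measured by AlphaLISA after 16 hr, decreased signal indicating inhibition.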
HepG2 viability: HepG2 cytotoxicity, counter-screen for TGF-b inhibitors; Potency, µM (top dose mostly 46.1 µM), usual class: cytotoxic; AID 588856; 0.76% of 410,000 active; HepG2 CAGA-GFP viability, ATP luminescence, 18 h
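CellTiter-Glo luminescence gave cytotoxicity after 18 hours at 37 degrees C. The cells were HepG2 CAGA-GFP in 1% FBS DMEM, stimulated with 500 pg/mL TGF-beta after compound addition. %Activity was normalised to no-cell wells (complete cell-killing) and DMSO (no toxicity), and curves were fitted and classified.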
TGFb inhibitor: TGF-b pathway inhibition | HepG2 CAGA-GFP TGF-b/SMAD3 reporter, GFP fluorescence, 18 h; TGF-beta stimulated, 500 pg/mL final | Potency, µM (series often up to 46.1 µM), hits mostly inhibitors | 1.2% of 410,000 active; also: nearly all actives have a fitted effect of over 65% in size
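Per well, imaged GFP fluorescence of HEPG2 CAGA-GFP cells gives the signal; cells get compound, then TGF-beta (500 pg/mL final), 18 h at 37 degrees C; %Activity versus -TGF-beta and +DMSO controls.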
ATXN2 expr inh: inhibitors of ATXN2 expression; Potency, µM (highest dose often 57 µM), actives largely listed as inhibitors; HEK-293 ATXN2-luciferase reporter, luminescence, 24 h; 0.72% of 360,000 active; AID 1745845; also: nearly all actives have a fitted effect of over 55% in size
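ATXN2-luciferase reporter cells (luciferase flanked by upstream and downstream ATXN2 gene portions) were treated 24 h at 37 °C with compounds at up to 57 uM. SteadyGlo luminescence gave expression; GF-AFC fluorescence gave viability.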
ATXN viability: reduces viability in counter-screen for ATXN expression inhibitors | S2 cells (HEK-293 line with an ATXN2-luciferase reporter) viability, CellTiter-Fluor protease fluorescence, 24 h | Potency, µM (top dose mostly 56.7 µM), most hits filed as cytotoxic | 0.49% of 400,000 active; also: nearly all actives have a fitted effect of over 40% in size
Of the large screens only hits and unclear results are named; the others gave an inactive call. Sampled rows, rich in hits. Any-hit rate of the full collection: about 5.7%. Unless noted, calls follow the shape of the dose curve; as a rule, active = well fitted curve in the direction sought with a large enough effect; inconclusive = small, poorly fitted or top-dose-only effect, or another doubt; inactive = no such curve, though single readings can be large; an effect the other way counts as inactive or inconclusive.

O=C(Cc1ccccc1F)Nc1nc(-c2ccc(F)cc2)cs1	IL1B secr inh -94.4
COc1ccc(-c2nc(CCNC(=O)c3c(F)cccc3Cl)cs2)cc1	TGFb inhibitor inconclusive (no result: IL1B secr inh, ATXN2 expr inh, ATXN viability)
CC(C)(C)c1cc[n+](C2=C([O-])c3ccccc3C(=O)/C2=N\S(=O)(=O)c2cccs2)cc1	IL1B secr inh -88, HepG2 viability 4.5µM, TGFb inhibitor 2.8µM, ATXN2 expr inh 11µM, ATXN viability inconclusive
O=S(=O)(c1cccc(F)c1)N1CCC(Oc2ccc(-n3cnnn3)cc2)CC1	none (no result: IL1B secr inh, ATXN2 expr inh, ATXN viability)
Cc1ccc(S(=O)(=O)C2(C(=O)Nc3ccc(C)c(Cl)c3)CC2)cc1	none (no result: IL1B secr inh)
COC(=O)c1cc(OC)c(OC)cc1NCC(=O)Nc1ccc(OC)c(OC)c1	none
CCN(c1ccccc1)S(=O)(=O)c1ccc(OC)c(NC(=O)c2ccco2)c1	none (no result: ATXN2 expr inh)
Cc1nc2cc(NC(=O)[C@@H]3C[C@@H](Sc4ccccn4)CN3Cc3ccccc3)ccc2s1	none (no result: IL1B secr inh, HepG2 viability, TGFb inhibitor, ATXN2 expr inh)
Cc1cc(C)c2nc(N(CCCN(C)C)C(=O)c3ccc4c(c3)OCCO4)sc2c1	IL1B secr inh -79, TGFb inhibitor inconclusive, ATXN2 expr inh inconclusive, ATXN viability inconclusive
CCN(C(=O)Cn1cc(S(=O)(=O)Cc2ccccc2Cl)c2ccccc21)c1ccccc1	none (no result: IL1B secr inh, ATXN2 expr inh, ATXN viability)
Cc1[nH]ccc(=O)c1OCc1c(Cl)cccc1Cl	TGFb inhibitor inconclusive
Cc1ccc2c(CC(=O)Nc3c(C(=O)Nc4cccc(Cl)c4)oc4ccccc34)coc2c1C	none (no result: IL1B secr inh)
COc1ccc(CNc2oc(-c3ccc(COc4ccccc4C)o3)nc2C#N)cc1	HepG2 viability 14µM, ATXN viability inconclusive (no result: IL1B secr inh)
NC(=S)NN=Cc1nccc2c(C(F)(F)C(F)(F)C(F)(F)F)cccc12	TGFb inhibitor 1.41µM (no result: ATXN2 expr inh, ATXN viability)
CCc1ccc2nc3nc(C)cc(C)c3c(N)c2c1	IL1B secr inh -104, TGFb inhibitor 13µM, ATXN2 expr inh inconclusive (no result: ATXN viability)
Cc1cc(C)c(NC(=O)Cn2c(=O)n(Cc3ccco3)c(=O)c3ccc(C(=O)NC4CCCC4)cc32)c(C)c1	none (no result: IL1B secr inh)
COCCNC(=O)/C(C#N)=C/c1cc(C)n(-c2ccc(C)cc2)c1C	IL1B secr inh -94
CC(C)N(C(=O)[C@H]1C[C@H](CC(=O)NCc2ccco2)C(=O)N2CCc3c([nH]c4ccc(Cl)cc34)[C@]12C)C(C)C	TGFb inhibitor 11µM, ATXN viability inconclusive
COc1ccc(Cc2nnc(N/N=C/c3ccc(O)cc3O)[nH]c2=O)cc1OC	IL1B secr inh -53
COc1ccc2cc(CNCc3ccccc3C(F)(F)F)c(N3CCCC(CO)C3)nc2c1 (centres undefined)	none (no result: IL1B secr inh, HepG2 viability, TGFb inhibitor, ATXN2 expr inh)
N#CCSc1nnc2sc3ccccc3n12	none
O=C(NC(c1ccc(Cl)cc1)c1ccccn1)C1CCN(CCOc2ccc(Cl)cc2Cl)CC1 (centres undefined)	TGFb inhibitor inconclusive
Cc1ccc(-n2[nH]c(C)c(C=NC34CN5CN(CN(C5)C3)C4)c2=O)cc1C	HepG2 viability 10µM
CC(=O)N(C)C1=C(N2CCOCC2)C(=O)c2ccccc2C1=O	IL1B secr inh -94, HepG2 viability 0.56µM, TGFb inhibitor 1.6µM, ATXN2 expr inh 1.4µM, ATXN viability 3.5µM
CCC(=O)NC(=S)NNC(=O)c1ccc(OC)cc1	ATXN2 expr inh inconclusive
CC(Cl)C(=O)NN=C(c1ccccc1)c1ccccc1 (centres undefined)	none
COCCNC(=O)/C(C#N)=C/C=C/c1ccccc1	IL1B secr inh -93
CCN(CC)c1ccc(S(=O)(=O)N2CCOCC2)cc1NC(=O)CN1CCc2ccccc2C1	IL1B secr inh -110.5, TGFb inhibitor inconclusive, ATXN2 expr inh inconclusive
COc1cc(OC)cc(C(=O)N2CCN(Cc3ccccc3C(F)(F)F)CC2)c1	none
Cc1ccc(C(=O)C[n+]2cccc3cccc(O)c32)cc1	none (no result: IL1B secr inh, ATXN2 expr inh, ATXN viability)
CC(C)c1cccc(-c2csc(C(C)(O)c3ccc(F)c(F)c3)n2)c1 (centres undefined)	IL1B secr inh inconclusive, HepG2 viability 20µM, TGFb inhibitor inconclusive
C[C@H]1CN([C@@H](C)CO)S(=O)(=O)c2ccc(C3=CCCC3)cc2O[C@@H]1CN(C)C(=O)C1CCCCC1	IL1B secr inh -51, TGFb inhibitor inconclusive, ATXN2 expr inh inconclusive, ATXN viability 20µM
